# Assay outcomes deposited in PubChem by several laboratories.
# Only some compounds are listed: those with a hit (about 3.6% of all), similar ones and a draw of the others.
# BoNT F protease: inhibitors of Botulinum neurotoxin F light chain protease. Multiplex microsphere protease cleavage assay, flow cytometry. AID 588497. inhibition, % at 10 µM. hit rate 0.22% among 360,000; in the data active means inhibition above about 35%, passing the limit was not always enough; inconclusive means no clear call, values can overlap the other calls
# Autofluor counter: flagged as autofluorescent in microsphere protease counterscreen | compound autofluorescence counterscreen, microsphere flow cytometry; active compounds read high | fluorescence intensity (no concentration beside the values) | hit rate 3.1% among 360,000 | AID 624483; in the data active means fluorescence intensity above about 16000; inconclusive means no clear call, values can overlap the other calls
# MazF activator: increases E. coli MazEF RNase cleavage of RNA | activation, % at 20 µM | FAM/BHQ RNA-DNA oligo cleavage fluorescence, 5 h | hit rate 0.32% among 350,000; in the data active means activation above about 50%
# Target sequence (P0AE70 whole entry, looked up): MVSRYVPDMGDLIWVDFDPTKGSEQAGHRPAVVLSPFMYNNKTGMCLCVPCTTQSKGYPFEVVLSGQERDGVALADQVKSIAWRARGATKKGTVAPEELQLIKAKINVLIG
# Anthrax LF prot: anthrax lethal factor protease inhibition. P15917. multiplex microsphere protease cleavage assay, LF. inhibition, % at 10 µM. hit rate 0.12% among 360,000
# BoNT A protease: BoNT A light chain protease inhibition | multiplex microsphere protease substrate cleavage, flow cytometry | inhibition, % at 10 µM | hit rate 0.17% among 360,000
# Hits are given with their value; . = inactive; ? = inconclusive; / = no result shown. Unless noted, no stated cut-off is given here; in the data, active means inhibition above about 30%; inconclusive means no clear call, values can overlap the other calls; inactive means below that.
SMILES,BoNT F protease,Autofluor counter,MazF activator,Anthrax LF prot,BoNT A protease
CC(=O)c1c(C)[nH]c(C(=O)OCC(=O)NCC(C)C)c1C,.,.,.,.,.
CCOC(=O)c1c(NC(=O)CSc2nnc(Cc3ccccc3)o2)sc(C(C)=O)c1C,.,18103,.,.,?
COc1ccc(-[n+]2c(C)cc(/C=C3\Sc4ccccc4N3C)cc2C)cc1,.,.,/,.,68.5
N#Cc1cc(C#N)c(N2CCN(c3cccc(Cl)n3)CC2)nc1N,.,19498,.,.,.
CCc1ccc(CCC(=O)Nc2sc(C)c(C)c2C(=O)OC)o1,.,21036,.,.,.
Cc1cc(NS(=O)(=O)c2ccc(NC(=O)C(C)Oc3ccccc3Cl)cc2)no1 (centres undefined),?,.,.,?,?
CC[n+]1c(/C=C/C=C/N(C(C)=O)c2ccccc2)sc2cc(OC)ccc21,/,/,506,/,/
Cc1noc(NS(=O)(=O)c2ccc(N/C=C\C(=O)c3ccncc3)cc2)c1C,.,.,.,.,.
CCCCN(CCCC)S(=O)(=O)c1ccc(NS(=O)(=O)c2ccc(NC(C)=O)cc2)cc1,.,21196,.,.,?
CC(C)(Oc1ccc(Cl)cc1)C(=O)Nc1ccncc1,.,.,.,.,.
Cc1cn2c(-c3cccnc3)nnc2s1,.,19239,.,.,.
COc1ccc(NC(=O)CSc2nc3ccccc3c(=O)n2CCNC(C)=O)c(OC)c1,.,.,.,.,.
C[C@H](CO)N1C[C@H](C)[C@H](CN(C)Cc2ccccc2)Oc2ncc(Br)cc2C1=O,.,.,.,.,.
O=C(NCc1ccc(Cl)cc1)c1noc2c1CCCC2,.,.,.,.,.
CS(=O)(=O)N(Cc1ccc(Cl)cc1)c1ccc(C(=O)NCCC2=CCCCC2)cc1,.,.,.,.,.
CC1CCCCC1=NNC(=O)c1ccccc1 (centres undefined),.,.,.,.,.
Cc1oc2c(cc(NS(=O)(=O)c3ccc4c5c(cccc35)C(=O)N4)c3ccccc32)c1C(=O)OC(C)C,.,19667,.,.,.
CCOC(=O)c1cc(-c2ccc(C#N)cc2)nc2c1c(C)nn2CCC#N,.,.,.,.,.
CC(=O)N1CCc2cc(NC(=O)c3ccc(C)cc3)ccc21,.,21491,.,.,.
CCNc1ncnc2[nH]ncc12,.,.,.,.,.
CCCCCCCCC(=O)c1c(OC)oc(C=O)cc1=O,.,.,.,.,.
Brc1ccc2c(c1)C(c1ccc(N3CCOCC3)cc1)=NNC(c1cccs1)=N2,.,19294,.,.,.
CCCN1Cc2cccc(C(=O)Nc3cc(OC)cc(OC)c3)c2C1=O,.,22619,.,.,.
O=C(O)C1C2C=CC(O2)C1C(=O)Nc1ccc(S(=O)(=O)N2CCc3ccccc32)cc1 (centres undefined),.,.,.,.,.
CCOC(=O)C1=C(Cn2cnc3ccccc32)NC(=O)NC1c1ccc(OC)cc1 (centres undefined),.,16933,.,.,.
SMILES,BoNT F protease,Autofluor counter,MazF activator,Anthrax LF prot,BoNT A protease
CCOCc1nnc(NC(=O)CSCc2ccccc2)s1,.,20554,.,.,?
c1ccc(N2CCN(c3c4c(nc5ncnn35)CCC4)CC2)cc1,.,21815,.,.,.
CCCCNC(=O)c1nn2c(C(F)(F)F)cc(-c3ccc(OC)cc3)nc2c1Br,.,.,.,.,.
N/C(=N\OC(=O)c1ccccc1Cl)c1ccccc1,.,22870,.,.,?
COC[C@H]1OC(=O)c2coc3c2[C@@]1(C)C1=C(C3=O)[C@@H]2CCC(=O)[C@@]2(C)C[C@H]1OC(C)=O,.,.,67.3,.,.
COc1ccccc1-n1c(=O)[nH]c2c(C(N)=O)nc(C3CCCCC3)nc21,.,.,.,.,.
O=c1cc(-c2cccs2)oc2ccc(Cl)cc12,.,22409,.,.,.
CCN1CCCC1CNCc1cc(OC)c(OC)c(OC)c1 (centres undefined),.,24874,.,.,.
Cc1ccc(SCc2nc3ccccc3n2CC(=O)Nc2ccccc2)cc1,.,.,.,.,.
C=CCNCCCCOc1ccc(C)cc1[N+](=O)[O-],.,.,.,.,.
CCOCc1nnc(NC(=O)COC)s1,.,23993,.,.,.
COc1ccc(Nc2cccccc2=O)cc1,.,.,.,.,.
Cc1nc(N2CCc3ccccc3C2)[nH]c(=O)c1Cc1ccccc1,.,.,.,.,.
Cc1cc(C(=O)NCCC2=CCCCC2)c(C)o1,.,16581,.,.,.
O=S(=O)(c1ccc2c(c1)CCN2)N1CCCC1,.,.,.,.,.
Cc1cc2ccccc2c(=O)n1CC(=O)NCC(=O)N1CCN(c2cccc(Cl)c2)CC1,.,20243,.,.,?
CCCCc1c(Cc2cccc(F)c2)ncn1CCc1ccccc1OC,.,.,/,.,.
O=c1cc2c(=O)oc3cc(O)c(O)oc3c2c(O)c1O,.,.,55,.,.
CCOC(=O)C1=CCN(S(=O)(=O)c2ccccc2C)C1c1ccc(C)cc1 (centres undefined),.,.,/,.,.
OC1COC(O)C(O)C1O (centres undefined),.,.,.,.,.
S=c1[nH]nc(C2CCCCC2)n1/N=C/C=C/c1ccccc1,.,22815,.,.,?
COC(=O)c1c(NC(=O)c2nc3ccccc3s2)sc2c1CC(C)(C)NC2(C)C,.,.,52.7,.,.
COC(=O)c1ccccc1NC(=O)CSc1nnc(Cc2ccc(Cl)cc2)o1,.,19277,.,.,.
O=C1CCC([N+](=O)[O-])C(c2ccc(C(F)(F)F)cc2)N1 (centres undefined),?,.,.,.,.
O=C(CC12CC3CC(CC(C3)C1)C2)NCc1ccncc1,.,16408,.,.,.
SMILES,BoNT F protease,Autofluor counter,MazF activator,Anthrax LF prot,BoNT A protease
CC(=O)N1CCN(Cc2nc3ccc(Cl)cc3n2CCO)CC1,.,.,.,.,.
CC(=O)Nc1cccc(NC(=O)CCn2cnc3cc(C)c(C)cc32)c1,.,22641,.,.,.
Cc1ccc(OC(=O)c2ccncc2)c(C)c1,47,.,.,.,.
COC(=O)C(C)n1nc(C)n(-c2ccc(C)cc2)c1=O (centres undefined),.,22187,.,.,.
Oc1ccccc1C1=Nc2ncnn2C(c2ccccc2)C1 (centres undefined),.,16346,.,.,.
CCOC(=O)[C@]12CCC=C1N(Cc1ccco1)C(=O)[C@H](CC(=O)NCCC(C)C)C2,.,.,/,.,.
CCC(NC(=O)CN1CCN(C(=O)c2cccs2)CC1)c1ccc(C)cc1 (centres undefined),.,.,.,.,.
CCOc1ccc(NCC(=O)Nc2ccc(Cl)cc2C)cc1,.,19405,.,.,.
CN1CC2(C(=O)c3ccccc3)CN(C)CC(C(=O)c3ccccc3)(C1)C2,.,20389,.,.,?
O=C(CC1SCCNC1=O)Nc1ccc(F)c(Cl)c1 (centres undefined),.,.,.,.,.
C=CCn1c(SCC(=O)Nc2cccc(S(N)(=O)=O)c2)nc2sc(C)c(C)c2c1=O,.,.,.,.,.
